The nature of experiment [1]: qHTS assay to identify small molecule antagonists of the estrogen receptor alpha (ER-alpha) signaling pathway using the BG1 cell line in the presence of 0.1 nM 17-beta-estradiol - cell viability counter screen (AID 1259241). Note: nearly all actives have a fitted effect of over 40% in size. Note: potency is the fitted concentration of half-maximal effect. The method, boiled down:
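VM7Luc4E2 cells (endogenous ER-alpha, 4×ERE-luciferase), hormone-starved 5 days in charcoal-stripped FBS, were treated with compounds plus 0.1 nM 17beta-estradiol for 22 hr at 37C; viability read in same wells as CellTiter-Fluor live-cell protease fluorescence.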

Experiment [2] can be described thus: qHTS assay to identify small molecule antagonists of the androgen receptor (AR) signaling pathway using the MDA cell line in the presence of 0.5 nM R1881 - cell viability counter screen (AID 1259242). Note: nearly all actives have a fitted effect of over 45% in size. Note: potency is the fitted concentration of half-maximal effect. In outline:
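Viability of MDA-kb2 cells was multiplexed with the luciferase AR readout; after 16 hr with compounds and R1881 at 0.5 nM final, CellTiter-Fluor fluorescence was recorded.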

The target of experiment [3] is Estrogen receptor (Homo sapiens) (UniProt P03372). Description: qHTS assay to identify small molecule antagonists of the estrogen receptor alpha (ER-alpha) signaling pathway using the BG1 cell line in the presence of 0.1 nM 17-beta-estradiol (AID 1259244). Note: nearly all actives have a fitted effect of over 50% in size. Note: potency is the fitted concentration of half-maximal effect. In outline:
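Estradiol at 0.1 nM (final) stimulates the endogenous ER-alpha of VM7Luc4E2 cells carrying an ERE-driven luciferase; compounds are co-incubated 22 h at 37C and luciferase output quantified by luminescence.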
(In general: qHTS replaces the single test concentration by a dilution series.)

Experiment [4] is described as follows: qHTS assay to identify small molecule HDAC inhibitors (AID 1259364).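 Note: wild-type HCT-116 cells with endogenous class I/II HDAC activity; top concentration of the series differs between compounds; nearly all actives have a fitted effect of over 45% in size.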 In outline:
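Read-out: luminescence of HDAC-Glo I/II reagent, 30 min RT, reflecting class I/II deacetylase activity in whole HCT-116 cells pre-exposed 2 h to DMSO-dissolved compounds.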

The nature of experiment [5]: qHTS assay to identify small molecule HDAC inhibitors - cell viability counter screen (AID 1259365). Note: series mostly up to about 92 µM; nearly all actives have a fitted effect of over 50% in size. In outline: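 Wild-type HCT-116 cells were seeded at 1,500 per well, incubated overnight at 37 C, then exposed to compounds in DMSO for 2hr. Viability was read by CellTiter-Glo luminescence after 30min at room temperature.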
The nature of experiment [6]: qHTS assay to identify small molecule antagonists of the sonic hedgehog signaling (Shh) pathway - cell viability counter screen (AID 1259367). Note: nearly all actives have a fitted effect of over 55% in size. Note: potency is the fitted concentration of half-maximal effect. The method, boiled down: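 Using CellTiter-Fluor, viability of Gli1-Luc reporter 3T3 cells is read by fluorescence in the wells used for the Shh luciferase assay. Treatment lasts 23 hr with conditioned medium, then reagent 1 hr at 37C.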

Experiment [7] can be described thus: qHTS assay to identify small molecule agonists of the sonic hedgehog signaling (Shh) pathway (AID 1259368; calls by dose curve; note: series mostly up to about 92 µM; nearly all actives have a fitted effect of over 15% in size). The method, boiled down:
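A Gli1 transcriptional response element controlled firefly luciferase in 3T3Gli1-Luc cells. Compounds and a positive control were added 4 hr after plating, and cells were incubated a further 24 hr at 37 C before luminescence detection.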

A short description of experiment [8]: qHTS assay to identify small molecule agonists of the sonic hedgehog signaling (Shh) pathway - cell viability counter screen (AID 1259366). Note: nearly all actives have a fitted effect of over 50% in size. Note: potency is the fitted concentration of half-maximal effect. The method, boiled down: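 NIH/3T3-derived 3T3 Gli1-Luc cells (stable Gli1-responsive firefly luciferase reporter) were seeded, rested 4 hr at 37 C/5% CO2, then exposed to compounds in DMSO for 24 hr; viability was read by CellTiter-Fluor fluorescence in the same wells.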

Experiment [9] is described as follows: qHTS assay to identify small molecule phospholipidosis (PLD) inducers (AID 1259344; active = well fitted curve in the direction sought with a large enough effect; an effect the other way counts as inactive or inconclusive). The method, boiled down: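 Fluorescent phospholipid staining (LipidTOX Red) measured by automated microscopy in fixed HepG2 cells after 24 h treatment; nuclei counterstained with Hoechst 33342; amiodarone as reference inducer.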

Values joined by “and” are separate entries in the source; they are usually repeats but may differ in a detail not shown here. Identical values can stand only once. Records with an inconclusive call do not appear. More than one record can exist for a structure, and the calls need not agree. Active and inactive are the calls of the source. Unless noted, calls come from the whole dose curve; as a rule, active = well fitted curve in the direction sought with a large enough effect in the repeat runs; inconclusive = weak or mixed curves; inactive = no such curve, though single readings can be large; an effect the other way counts as inactive or inconclusive.

Sequence of Estrogen receptor (Homo sapiens) (P03372 whole entry, looked up): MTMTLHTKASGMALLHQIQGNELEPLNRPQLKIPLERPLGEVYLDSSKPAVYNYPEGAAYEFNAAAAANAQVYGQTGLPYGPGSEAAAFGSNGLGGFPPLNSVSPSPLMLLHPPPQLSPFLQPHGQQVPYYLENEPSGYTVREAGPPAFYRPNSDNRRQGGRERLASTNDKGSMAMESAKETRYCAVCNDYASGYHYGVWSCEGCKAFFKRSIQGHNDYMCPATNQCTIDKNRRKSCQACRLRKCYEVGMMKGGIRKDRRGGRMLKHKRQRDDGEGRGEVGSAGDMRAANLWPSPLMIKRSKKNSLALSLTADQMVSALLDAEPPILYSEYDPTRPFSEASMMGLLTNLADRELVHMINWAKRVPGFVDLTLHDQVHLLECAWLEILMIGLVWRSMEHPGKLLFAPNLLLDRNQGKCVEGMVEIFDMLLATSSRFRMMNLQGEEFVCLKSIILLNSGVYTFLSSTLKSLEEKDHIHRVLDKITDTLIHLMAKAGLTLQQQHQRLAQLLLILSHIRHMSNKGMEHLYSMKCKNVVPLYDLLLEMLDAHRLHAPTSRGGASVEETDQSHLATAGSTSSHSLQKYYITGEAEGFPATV

For the compound `Clc1ccc(C(c2ccccc2Cl)C(Cl)(Cl)Cl)cc1` (stereo not given), the Potency result in experiment [1], in experiment [2], in experiment [3], in experiment [4], in experiment [5] and in experiment [6] was “inactive” each time. For the same compound, the Potency entry in experiment [7] is “inactive”.

For `CC(=O)Nc1ccc2c(c1)Cc1ccccc1-2`, the Potency entry in experiment [1], in experiment [2], in [3], in experiment [5], in [8] and in [6] was “inactive” throughout. For the same compound, the Potency result in experiment [7] is “inactive”.

With `C[C@]12CC[C@@H]3c4ccc(OC(=O)N(CCCl)CCCl)cc4CC[C@H]3[C@@H]1CC[C@@H]2O`, the Potency entry in experiment [1], in [2], in experiment [9], in experiment [4], in experiment [5] and in experiment [8] was “inactive” throughout. Further, the Potency entry in [6] is “inactive”.

As for `O=[N+]([O-])c1c2ccccc2cc2ccccc12`, the Potency entry in experiment [1], in experiment [2], in experiment [3], in experiment [5] and in experiment [7] was “inactive” in each case.

For `Cc1c(Cl)c(=O)oc2cc(OP(=O)(OCCCl)OCCCl)ccc12`, the Potency result in experiment [1], in experiment [2], in experiment [9], in experiment [4], in experiment [5] and in experiment [6] was “inactive” each time. For the same compound, in experiment [7], the Potency result is “inactive”.

Consider `Nc1ccc(Sc2ccc(N)cc2)cc1`, for which the Potency result in [1], in experiment [2], in experiment [9], in experiment [4], in experiment [5] and in experiment [8] was “inactive” throughout. In addition, the Potency entry in experiment [6] and in experiment [7] was “inactive” each time.

For the compound `Clc1ccc(CCC(Cn2ccnc2)Sc2c(Cl)cccc2Cl)cc1` (stereo not given), the Potency entry in [1], in [2], in experiment [9], in [4], in experiment [5] and in [8] was “inactive” in each case. In addition, the Potency entry in experiment [6] and in experiment [7] was “inactive” each time.

With `Clc1ccc(COC(Cn2ccnc2)c2ccc(Cl)cc2Cl)cc1` (stereo not given), the Potency result in experiment [1], in experiment [2], in [9], in experiment [4], in experiment [5] and in experiment [7] was “inactive” in each case. In addition, the Potency in experiment [8] was 36 µM (active) and 27.2 µM (active); in experiment [6], 45.3 µM (active) and 27.2 µM (active) and inactive.

For `CN(C)C1CSSSC1`, the Potency entry in experiment [1], in experiment [2], in experiment [3], in experiment [4], in experiment [5] and in experiment [8] was “inactive” each time. In addition, the Potency result in [6] and in experiment [7] was “inactive” in each case.

Take `O=c1[nH]c2ccccc2n1CCCN1CCC(n2c(=O)[nH]c3cc(Cl)ccc32)CC1`: the Potency result in [1], in [2], in experiment [9], in experiment [4], in [5] and in experiment [7] was “inactive” throughout.

For the compound `Cc1cc(SCc2sc(-c3ccc(C(F)(F)F)c(F)c3)nc2C)ccc1OCC(=O)O`, the Potency entry in [1], in experiment [2], in experiment [3], in [5] and in experiment [7] was “inactive” each time. Also, the Potency is 43.3 µM (active) in experiment [8] and 30.6 µM (active) in [6].

Regarding `O=c1ssc(Cl)c1Cl`, the Potency entry in [1], in experiment [3] and in experiment [5] was “inactive” each time. Moreover, the figures for the Potency in experiment [2] and in [8] were 54.5 µM (active) and 30.6 µM (active), respectively.

Turning to `O=C/C(Cl)=C(/Cl)C(=O)O`, the Potency entry in experiment [1], in experiment [2], in [3], in [4], in experiment [5] and in experiment [7] was “inactive” each time.

With `CCCCCCCCCCCCCCCC[N+](C)(C)C`, the Potency entry in [1], in experiment [9], in [4], in [5] and in experiment [7] was “inactive” in each case. Also, the Potency in experiment [2] is 38.6 µM (active); in experiment [8], 54.5 µM (active) and inactive; in [6], 61.1 µM (active) and inactive.

As to `CCCCCCCCCCCCCCC(Br)C(=O)O` (stereo not given), the Potency result in experiment [1], in [2], in [3], in [4], in [5] and in experiment [8] was “inactive” each time. For the same compound, the Potency entry in experiment [6] and in [7] was “inactive” each time.

Consider `CC(C)Oc1cccc(NC(=O)c2ccccc2C(F)(F)F)c1`, for which the Potency entry in experiment [1], in experiment [2], in [9], in experiment [4], in [5] and in experiment [8] was “inactive” in each case. Besides, in experiment [7], the Potency entry was “inactive”.

On to `FC(F)(F)c1cccc(C2=CCN(CCc3ccc4ccccc4c3)CC2)c1`, for which the Potency result in experiment [1], in experiment [2], in experiment [9], in experiment [4], in [5] and in experiment [8] was “inactive” in each case. The Potency entry in experiment [6] and in experiment [7] was “inactive” each time.

`c1ccc(Nc2ccc3ccccc3c2)cc1`: the Potency entry in [1], in experiment [2], in experiment [3], in [5], in experiment [8] and in experiment [6] was “inactive” throughout. Further, the Potency result in [7] was “inactive”.

With `O=S(=O)(c1ccc(Cl)cc1)c1ccc(Cl)cc1`, the Potency entry in experiment [1], in experiment [2], in experiment [9], in experiment [4], in [5] and in experiment [8] was “inactive” each time. The Potency entry in [6] and in [7] was “inactive” throughout.

As for `CCCCCCCCCBr`, the Potency result in [1], in experiment [2], in [3], in [4], in [5] and in experiment [6] was “inactive” throughout. Besides, in experiment [7], the Potency result is “inactive”.

For the compound `Nc1ccc(Cl)cc1C(=O)c1ccccc1`, the Potency result in experiment [1], in experiment [2], in experiment [3], in experiment [4], in [5] and in experiment [8] was “inactive” in each case. Also, the Potency entry in [7] was “inactive”.

In the case of `N#C/C=C/C#N`, the Potency entry in experiment [1], in experiment [2], in experiment [3], in experiment [4], in experiment [5] and in [6] was “inactive” in each case. Besides, the Potency result in [7] is “inactive”.

As to `Clc1ccc(C(c2ccc(Cl)cc2)C(Cl)(Cl)Cl)cc1`, the Potency result in experiment [1], in experiment [2], in experiment [9], in [4], in [5] and in experiment [6] was “inactive” each time. Further, the Potency result in experiment [7] is “inactive”. The Potency in [8] was 48.9 µM (active) and inactive.

Take `O=c1oc2ccccc2c(O)c1Cc1c(O)c2ccccc2oc1=O`: the Potency result in experiment [1], in experiment [2], in experiment [9], in experiment [4], in experiment [5] and in [8] was “inactive” throughout. Moreover, the Potency entry in [6] and in [7] was “inactive” in each case.

For the compound `OC(c1ccc(Cl)cc1)(c1ccc(Cl)cc1)C(Cl)(Cl)Cl`, the Potency entry in experiment [1], in experiment [2], in experiment [3], in experiment [4], in experiment [6] and in experiment [7] was “inactive” each time.

As for `O=[N+]([O-])c1cc(C(F)(F)F)c(Cl)c([N+](=O)[O-])c1Cl`, the Potency in experiment [1] was 61.1 µM (active); in experiment [2], 27.3 µM (active); in experiment [3] it was 61.1 µM (active); in [8], 13.7 µM (active); in [6], 21.7 µM (active). Besides, in experiment [4], the Potency result is “inactive”.

Consider `Nc1ccccc1C(=O)OC/C=C/c1ccccc1`, for which the Potency result in experiment [1], in [2], in experiment [3], in experiment [5], in experiment [8] and in experiment [6] was “inactive” each time.

The values above are taken from PubChem BioAssay (Tox21).
